# Shown is part of a subset that was picked to be rich in hits.
# Pf apPOL block – Pf-apPOL DNA polymerase inhibition. AID 1794808. Recombinant Pf-apPOL, molecular beacon fluorescence, 1.5 h. inhibition, % at 10 µM. hit rate 0.25% among 210,000
# mHTT-CaM PPI inh – inhibitors of human mutant huntingtin-calmodulin interaction | P42858 | AlphaScreen His-mHTT/GST-CaM binding, luminescence | inhibition, % at 15 µM | hit rate 3.6% among 190,000 | AID 1671202;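 note: 0% = both proteins with DMSO and 100% = one protein alone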
# * hit, by the source's call; . = no result shown. Cut-off read from the data, not from the text of the source: active = inhibition above about 50%; inactive = the rest.
SMILES,Pf apPOL block,mHTT-CaM PPI inh
CSc1ccc(CNC(=O)C2CCN(c3cncnc3N3CCCCC3)CC2)cc1,-2,25
CC12CC3(C)CC(C)(C1)CC(C(=O)Nc1ccc(C45CC6CC(CC(C6)C4)C5)cc1)(C2)C3,-3,2
Cc1nc(N)sc1C(C)(C)C,.,1
Cc1ccc(C(=O)Nc2c3c(nn2-c2cccc(C)c2C)CSC3)cc1[N+](=O)[O-],4,6
COc1ccc(-c2cc3nc4c(c(=O)n3[nH]2)CN(C(=O)c2ccc(C)c(F)c2)CC4)cc1,41,80*
COc1ccc(C(=O)N2CCCC2c2cc(C)no2)cc1 (stereo not drawn),1,-9
OC[C@@H]1[C@@H](c2ccccc2)C(c2ccccc2)=NN1c1ccccc1,-4,-21
CCOc1cc(C2Nc3ccccc3NC3=C2C(=O)CC(c2cccs2)C3)cc(Cl)c1O (stereo not drawn),-12,28
N#CSCC(=O)N1c2ccccc2Sc2ccc(C(F)(F)F)cc21,14,3
COCCNC(=O)C1CCN(Cc2cc3ccccc3n2Cc2cccc(F)c2)CC1,-3,63*
Nc1ccc(Nc2ccc([N+](=O)[O-])cc2)cc1,-5,52*
CCOc1ccc(N2C(=O)CC(NCCc3ccc(S(N)(=O)=O)cc3)C2=O)cc1 (stereo not drawn),-6,-2
CN1CCc2cc(C(CNC(=O)C(=O)Nc3cccc(C(F)(F)F)c3)N(C)C)ccc21 (stereo not drawn),-4,53*
Cc1cccc(-c2nccc(C3CCCN(C(=O)C4CC4)C3)n2)c1 (stereo not drawn),-1,14
Cc1c(C)c2cc3c(-c4ccccc4)coc3cc2oc1=O,60*,-7
O=C1CC(c2ccccc2)CC2=C1C(c1ccc(Cl)cc1)C1=C(N2)c2ccccc2C1=O (stereo not drawn),-1,48
COc1cccc(CNC(=O)C2CC(=O)N(C3CCCCC3)C2)c1 (stereo not drawn),7,-13
O=C(NCCC1=CCCCC1)c1ccncc1,2,-3
O=C(NCc1ccc(N2CCCCCC2)nc1)C1CC1,-2,2
CCOc1ccc(N2C(=O)CC(N3CCN(C)CC3)C2=O)cc1 (stereo not drawn),-7,-5
O=[N+]([O-])c1ccccc1CN1CCC(O)CC1,-8,-5
O=C(N1CCOCC1)C1(c2ccccc2)CCCC1,-1,-7
O=C1CN(c2ccc(OC(F)(F)F)cc2)C(=O)CN1N=Cc1ccc([N+](=O)[O-])o1,-3,.
O=[N+]([O-])/C=C/c1ccc(-c2ccc(Br)cc2)o1,-3,51*
O=C(CCC1NC(=O)c2ccccc2NC1=O)NCCc1c[nH]c2ccccc12 (stereo not drawn),-10,-5
SMILES,Pf apPOL block,mHTT-CaM PPI inh
Cc1ccccc1-n1nc2c(c1NC(=O)Cc1ccccc1)CS(=O)(=O)C2,-7,5
CN1c2ccccc2C(C)(C)C12C=Cc1cc([N+](=O)[O-])ccc1O2 (stereo not drawn),-6,-4
Cc1cccc(Nc2nccc(C3CCCN(C(=O)C4CCCO4)C3)n2)c1 (stereo not drawn),-3,74*
COCCN1CCC(N2CCCN(C(=O)Nc3ccc(F)cc3F)CC2)C1=O (stereo not drawn),9,7
Cc1ccc(OCCCSC#N)cc1C,-4,-46
CC1(C)CC(=O)C2=C(C1)N=C1c3ccccc3C(=O)C1C2c1ccc(F)cc1 (stereo not drawn),-2,62*
COc1ccc(CC(=O)N2CCC(c3nc4ccncc4n3C)C2)cc1Cl (stereo not drawn),-3,4
C=CCNC(=O)CN(Cc1cccc(C)c1)S(=O)(=O)c1ccc(Cl)cc1,-2,-5
O=S1(=O)CC(N2CCC(c3ccccc3)CC2)CN1C1CCCCC1 (stereo not drawn),0,5
Cc1ccc2occ(C3Nc4ccccc4NC4=C3C(=O)CC(c3ccccc3)C4)c(=O)c2c1 (stereo not drawn),-1,37
CCn1ccc2sc(C)c(C(=O)N3CCN(c4ccccc4)CC3)c2c1=O,-7,59*
Cc1ccc(NC(=O)c2cc3cc(Br)ccc3oc2=O)cc1C,-6,4
Oc1ccc(N=Cc2ccc(OCc3ccccc3)cc2)cc1,0,35
Oc1ccc(O)c2c1C1c3ccccc3C2c2ccccc21,2,28
Cc1ccc(Cn2c(SCC(O)CO)nc3c2c(=O)[nH]c(=O)n3C)cc1 (stereo not drawn),3,-3
COc1cc(OC)c2ccc(=O)oc2c1C(CCN1CCN(c2ccccc2)CC1)c1ccc(N(C)C)cc1 (stereo not drawn),-2,84*
Cc1cccc(Nc2nccc(C3CCCN(C(=O)c4ccoc4)C3)n2)c1 (stereo not drawn),1,29
CCCCSc1nnc2c(n1)OC(CC)N(C(C)=O)c1ccccc1-2 (stereo not drawn),-2,-2
Cc1cc(Cl)ccc1S(=O)(=O)Nc1ccccn1,-3,-6
Cc1cccc(OCC(=O)NC2(c3nc(C)no3)CCCCC2)c1,-8,-3
CCOCCCNC(=O)CCCN1C(=O)CCn2nc(C)cc21,-4,-8
COCc1[nH]nc2c1C(c1ccccc1OC)C(C#N)=C(N)O2 (stereo not drawn),4,0
COc1ccc(C2C3=C(Nc4ncnn42)c2ccccc2OC3c2ccccc2Cl)cc1OC (stereo not drawn),-6,70*
Cc1nc(-c2ccncc2)nc2c1CCC(=O)N2Cc1ccco1,-8,22
Cc1ccc(C)c(CSc2nc(C3CCCCC3)c(C#N)c(=O)[nH]2)c1,73*,.
SMILES,Pf apPOL block,mHTT-CaM PPI inh
COc1ccc2c(c1)c(=O)c1ccccc1n2CC(=O)Nc1cccc(C(F)(F)F)c1,0,54*
CCSc1nnc2c(n1)OC(/C=C/c1cccs1)Nc1ccccc1-2 (stereo not drawn),-7,12
CCc1c(-c2ccccc2)n(CCCOC)c2nc3c(c(=O)n(C)c(=O)n3C)n12,-7,3
O=C(NC1CCCCCC1)c1ccc2c(c1)nc1n2CCN(Cc2ccccc2)C1=O,0,-8
CSCCC(C(O)=C(C#N)c1nc2ccccc2[nH]1)N1C(=O)c2ccccc2C1=O (stereo not drawn),-1,67*
COc1cccc(C2C3=C(Nc4ncnn42)c2ccccc2OC3c2ccccc2Cl)c1 (stereo not drawn),-8,58*
Cc1ccc2nc(/C(C#N)=C/c3ccc(-c4cc([N+](=O)[O-])ccc4O)o3)[nH]c2c1,-1,56*
Cc1ccc(NC(=O)c2csc(-c3ccc(C)n3C)n2)cc1,-6,60*
Cc1nn(-c2ccccc2)nc1C(=O)ON1C(=O)C2C3C=CC(O3)C2C1=O (stereo not drawn),-72,.
O=C1COc2c(Br)cc(Br)cc2O1,.,-8
O=C(NCc1cccnc1)c1ccc(N2CCN(c3ccccn3)CC2)c([N+](=O)[O-])c1,-5,30
COc1ccc(C)cc1NC(=O)c1cc(S(=O)(=O)NCCc2ccccc2)ccc1F,-4,64*
COCc1cccc(NC(=O)c2cccc(Br)c2)c1,54*,-11
COc1ccc(C2CC3(C)CC(=O)C2C(C#N)(C#N)C3(C#N)C#N)cc1 (stereo not drawn),-9,79*
CCCCC(=O)Nc1c2c(nn1-c1ccccc1C)CS(=O)(=O)C2,72*,3
COc1ccccc1/C=C/CN1CCN(c2ccc([N+](=O)[O-])cc2)CC1,-3,53*
Cc1ccc(S(=O)(=O)Nc2cccc(F)c2)cc1,-1,-7
O=C(CC1Sc2ccccc2NC1=O)Nc1ccc(C(F)(F)F)cc1 (stereo not drawn),-7,7
CCOC(=O)c1c(Nc2ccccc2F)sc(C(=O)c2ccc(Cl)cc2)c1N,-1,.
O=C1C(=O)N(Cc2ccccc2Cl)c2ccc(Br)cc21,-2,86*
Cc1ccc(S(=O)(=O)N=C2C=CC(=O)C=C2)cc1,-5,46
O=c1oc2c(-c3ccc(Cl)cc3)cc(O)cc2s1,0,80*
